Sensor-assay potency score (higher = more potent) data for 12 sequences are collected here from the OligoGym collection.
Further: reference of the scale not given here.

In this experiment the target is FAM174A. As to the kind of experiment: pooled miR-30 sensor sort-seq; sequence = guide strand. Conditions: shRNA.
For the sequence TTGGCATCAAACAACGTGTTGT, the sensor-assay potency score (higher = more potent) was -0.0509. The result for TAGTTCAGGCAGCAACAGCAGG reads -1.17; that for ATATCTCCTAGTCTTTCGGTTT, -1.26; that for TCTTCTTCTCATCCTGACCGTC, -0.459. The result for AAGTACACCAGCACCGCGCCGC reads -0.391; that for TGTTAGTGTCCAAAACTCCATA, -0.864. The result for TTCTTCTTCTCATCCTGACCGT reads -0.117; that for TTCTAAAGGTGTCAATTCCATA, -1.28; that for TATCTCCTAGTCTTTCGGTTTC, -1.02. For TGATCGTCCGTCTCAAGCCCGG, the sensor-assay potency score (higher = more potent) is -1.42. For the sequence TAGTCTTTCGGTTTCTTCTTCT, the sensor-assay potency score (higher = more potent) stood at 0.156. With ATTTTCTATGTTAGTGTCCAAA, the sensor-assay potency score (higher = more potent) is -1.74.
